This is part of a sample that, as a whole, favours compounds with a hit. Of some 79,000 tested, about 15% had one in any assay. Active and inactive are the calls of the source. No stated cut-off is given here; in the data, active means growth inhibition above about 70%; inactive means the rest.
Experiments:
[1] = NCI Yeast Anticancer Drug Screen. Data for the wt1 strain (AID 149);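 further: 0% = growth of vehicle-treated wt1 cultures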; settings: S. cerevisiae wt1 strain (SPY 50644) growth inhibition, stronger effect = higher value
Procedure, shortened: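 The wt1 strain was treated with compounds, and growth was compared with vehicle-treated cultures to give inhibition.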

[2] = NCI Yeast Anticancer Drug Screen. Data for the mgt1 strain (AID 153); settings: S. cerevisiae mgt1 mutant growth inhibition, stronger effect = higher value
Procedure, shortened: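 mgt1 yeast grown with test compound; read-out is growth inhibition versus vehicle-treated cultures.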

[3] = NCI Yeast Anticancer Drug Screen. Data for the rad50 strain (AID 155);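 further: 0% = growth of vehicle-only cultures of the same strain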; settings: S. cerevisiae rad50 strain growth inhibition, stronger effect = higher value
Procedure, shortened: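 Cells are treated with compound, grown, and their growth is then scored against vehicle-only cultures of the same repair-deficient yeast strain.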

[4] = NCI Yeast Anticancer Drug Screen. Data for the mec2-1 strain (AID 157); settings: S. cerevisiae mec2-1 strain, stronger effect = higher value
Procedure, shortened: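 Yeast mec2-1 mutant treated with compound. Readout: growth inhibition vs vehicle controls.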

[5] = NCI Yeast Anticancer Drug Screen. Data for the rad14 strain (AID 159);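 further: 0% = growth of vehicle-treated control cultures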; settings: S. cerevisiae rad14 strain growth inhibition, stronger effect = higher value
Procedure, shortened: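 Readout: yeast growth inhibition, referenced to vehicle-only cultures. Strain bears a defined alteration in DNA damage repair.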

[6] = NCI Yeast Anticancer Drug Screen. Data for the sgs1 mgt1 strain (AID 161);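 further: 0% = growth of cultures given vehicle only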; settings: S. cerevisiae sgs1 mgt1 strain, stronger effect = higher value
Procedure, shortened: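 Test agents were incubated with a DNA-repair-mutant yeast strain. Growth was then read and compared against vehicle-treated controls.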

[7] = NCI Yeast Anticancer Drug Screen. Data for the CLN2oe strain (AID 163);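 further: 0% = growth of vehicle-only control cultures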; settings: S. cerevisiae CLN2oe strain, stronger effect = higher value
Procedure, shortened: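 Read-out: yeast growth inhibition, expressed relative to vehicle-only controls. The strain bears an engineered cell-cycle alteration.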

[8] = NCI Yeast Anticancer Drug Screen. Data for the cln2 rad14 strain (AID 165);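 further: 0% = growth equal to vehicle treated cultures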; settings: S. cerevisiae cln2 rad14 strain, stronger effect = higher value
Procedure, shortened: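 cln2 rad14 yeast strain; compound exposure; growth inhibition read vs vehicle controls.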

[9] = NCI Yeast Anticancer Drug Screen. Data for the bub3 strain (AID 167); settings: S. cerevisiae bub3 mutant strain, stronger effect = higher value
Procedure, shortened: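 Part of a panel of yeast mutants defective in DNA damage repair or cell cycle regulation. Each strain is grown with compound, and inhibition is calculated relative to solvent-treated cultures.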

[10] = NCI Yeast Anticancer Drug Screen. Data for the wt2 strain (AID 169);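 further: 0% = growth of vehicle-treated yeast cultures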; settings: S. cerevisiae wt2 strain growth inhibition, stronger effect = higher value
Procedure, shortened: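 Read-out: growth inhibition versus vehicle-treated control cultures after compound exposure of the yeast strain.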

[11] = NCI Yeast Anticancer Drug Screen. Data for the mlh1 strain (AID 171);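 further: 0% = growth of vehicle-treated control cultures of the same strain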; settings: S. cerevisiae mlh1 strain growth inhibition, stronger effect = higher value
Procedure, shortened: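 Read-out: growth inhibition versus vehicle controls. Strain: engineered yeast with a defined DNA repair or cell cycle defect, compound-treated.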

[12] = NCI Yeast Anticancer Drug Screen. Data for the sgs1 strain (AID 173);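 further: 0% = growth of vehicle-only control cultures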; settings: S. cerevisiae sgs1 mutant, stronger effect = higher value
Procedure, shortened: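 Read-out: yeast growth inhibition relative to vehicle controls, following compound exposure of a strain with a defined DNA repair/cell cycle alteration.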

[13] = NCI Yeast Anticancer Drug Screen. Data for the mlh1 rad18 strain (AID 175); settings: S. cerevisiae mlh1 rad18 strain growth inhibition, stronger effect = higher value
Procedure, shortened: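 Yeast w/ defined DNA-repair lesions; compound exposure; growth vs vehicle controls → % inhibition.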

[14] = NCI Yeast Anticancer Drug Screen. Data for the rad18 strain (AID 177); settings: S. cerevisiae rad18 mutant growth inhibition, stronger effect = higher value
Procedure, shortened: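 Readout: growth inhibition vs vehicle controls. Cells: genetically altered yeast strain, DNA repair defect.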

[15] = NCI Yeast Anticancer Drug Screen. Data for the rad50EPP+ strain (AID 151);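 further: 0% = growth of vehicle-treated control cultures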; settings: S. cerevisiae rad50 mutant strain, stronger effect = higher value
Procedure, shortened: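 Growth inhibition read against vehicle controls in rad50EPP+ yeast, a strain altered in DNA damage repair, after compound exposure.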

[16] = at 5.0 µM (retest, dose inferred, filed as 0.5)
[17] = at 50.0 µM (retest, dose inferred, filed as 5.0)

Measured: growth inhibition

Cc1ccc2[nH]c3c(C)c4cc[n+](C)cc4c(C)c3c2c1
inactive: [1]; at 1.2 µM -6% | [1]; at 3.7 µM -12% | [1]; at 11.0 µM -10% | [1]; at 33.0 µM 6% | [2]; at 1.2 µM -18% | [2]; at 3.7 µM -15% | [2]; at 11.0 µM -23% | [2]; at 33.0 µM 47% | [3]; at 1.2 µM 12% | [3]; at 3.7 µM 16% | [3]; [16] 22% | [3]; at 11.0 µM 26% | [4]; at 1.2 µM -2% | [4]; at 3.7 µM 19% | [4]; [16] 15% | [4]; at 11.0 µM 8% | [4]; at 33.0 µM 55% | [5]; at 1.2 µM 16% | [5]; at 3.7 µM 6% | [5]; at 11.0 µM -8% | [5]; at 33.0 µM 41% | [6]; [16] 13% | [6]; [17] 8% | [7]; at 1.2 µM 42% | [7]; at 3.7 µM 37% | [7]; at 11.0 µM 36% | [7]; at 33.0 µM 63% | [8]; [16] 30% | [8]; [17] 37% | [8]; at 50.0 µM 62.3% | [9]; at 1.2 µM 10% | [9]; at 3.7 µM 24% | [9]; [16] 12% | [9]; at 11.0 µM 23% | [9]; at 33.0 µM 51% | [9]; at 50.0 µM 65.6% | [10]; at 1.2 µM 3% | [10]; at 3.7 µM -19% | [10]; at 11.0 µM -15% | [10]; at 33.0 µM 49% | [11]; at 1.2 µM 7% | [11]; at 3.7 µM 25% | [11]; at 11.0 µM 14% | [11]; at 33.0 µM 61% | [12]; at 1.2 µM 1% | [12]; at 3.7 µM -21% | [12]; at 11.0 µM 22% | [12]; at 33.0 µM 54% | [13]; [16] 14% | [13]; at 50.0 µM -26.9% | [14]; at 1.2 µM -11% | [14]; at 3.7 µM -1% | [14]; at 11.0 µM 1% | [14]; at 33.0 µM 37%
active: [1]; at 100.0 µM 79% | [2]; at 100.0 µM 94% | [3]; at 33.0 µM 83% | [3]; [17] 91% | [3]; at 50.0 µM 85.6% | [3]; at 100.0 µM 95% | [4]; [17] 71% | [4]; at 50.0 µM 79.8% | [4]; at 100.0 µM 94% | [5]; at 100.0 µM 90% | [6]; at 50.0 µM 85.7% | [7]; at 100.0 µM 95% | [9]; [17] 81% | [9]; at 100.0 µM 95% | [10]; at 100.0 µM 95% | [11]; at 100.0 µM 94% | [12]; at 100.0 µM 93% | [13]; [17] 72% | [14]; at 100.0 µM 93%

Cc1ccc(-c2ccc(Nc3c4ccccc4nc4ccccc34)cc2)cn1
inactive: [1]; at 1.2 µM 30% | [1]; at 3.7 µM 20% | [1]; at 11.0 µM 43% | [1]; at 100.0 µM 67% | [15]; at 1.2 µM 22% | [15]; at 3.7 µM 44% | [2]; at 1.2 µM 4% | [2]; at 3.7 µM -5% | [2]; at 11.0 µM 7% | [3]; at 1.2 µM 15% | [3]; at 3.7 µM 60% | [4]; at 1.2 µM -20% | [4]; at 3.7 µM -25% | [4]; [16] 9% | [4]; at 11.0 µM 11% | [5]; at 1.2 µM -27% | [5]; at 3.7 µM -19% | [5]; at 11.0 µM -4% | [5]; at 100.0 µM 59% | [6]; [16] 8% | [7]; at 1.2 µM 15% | [7]; at 3.7 µM 19% | [7]; at 11.0 µM 29% | [8]; [16] 37% | [8]; at 50.0 µM 58.6% | [9]; at 1.2 µM -5% | [9]; at 3.7 µM -45% | [9]; [16] 5% | [9]; at 11.0 µM -12% | [9]; at 50.0 µM 25.5% | [9]; at 100.0 µM 36% | [10]; at 1.2 µM -14% | [10]; at 3.7 µM 2% | [10]; at 11.0 µM 22% | [10]; at 100.0 µM 39% | [12]; at 1.2 µM 3% | [12]; at 3.7 µM 6% | [12]; at 11.0 µM 44% | [13]; [16] 16% | [14]; at 1.2 µM 0% | [14]; at 3.7 µM -10% | [14]; at 11.0 µM 12%
active: [1]; at 33.0 µM 90% | [15]; at 11.0 µM 85% | [15]; at 33.0 µM 95% | [15]; at 100.0 µM 95% | [2]; at 33.0 µM 83% | [2]; at 100.0 µM 95% | [3]; [16] 81% | [3]; at 11.0 µM 90% | [3]; at 33.0 µM 93% | [3]; [17] 97% | [3]; at 50.0 µM 97% | [3]; at 100.0 µM 88% | [4]; at 33.0 µM 86% | [4]; [17] 98% | [4]; at 50.0 µM 90.4% | [4]; at 100.0 µM 84% | [5]; at 33.0 µM 75% | [6]; [17] 75% | [6]; at 50.0 µM 80.2% | [7]; at 33.0 µM 85% | [7]; at 100.0 µM 73% | [8]; [17] 70% | [9]; at 33.0 µM 79% | [9]; [17] 84% | [10]; at 33.0 µM 92% | [12]; at 33.0 µM 94% | [12]; at 100.0 µM 88% | [13]; [17] 89% | [13]; at 50.0 µM 90.1% | [14]; at 33.0 µM 89% | [14]; at 100.0 µM 86%

N#C/C(=C\c1cccc(OCc2ccccc2)c1)c1ccc([N+](=O)[O-])cc1
inactive: [1]; at 1.2 µM -18% | [1]; at 3.7 µM -4% | [1]; at 11.0 µM -22% | [1]; at 33.0 µM -28% | [1]; at 100.0 µM -33% | [15]; at 1.2 µM -66% | [15]; at 3.7 µM -49% | [15]; at 11.0 µM -63% | [15]; at 33.0 µM -82% | [15]; at 100.0 µM -88% | [2]; at 1.2 µM -35% | [2]; at 3.7 µM -29% | [2]; at 11.0 µM -61% | [2]; at 33.0 µM -53% | [2]; at 100.0 µM -71% | [3]; at 1.2 µM -5% | [3]; at 3.7 µM -25% | [3]; [16] 53% | [3]; at 11.0 µM -22% | [3]; at 33.0 µM -23% | [3]; at 50.0 µM 10.9% | [3]; at 100.0 µM -23% | [4]; at 1.2 µM -88% | [4]; at 3.7 µM -74% | [4]; [16] 61% | [4]; at 11.0 µM -81% | [4]; at 33.0 µM -91% | [4]; at 50.0 µM 14.2% | [4]; at 100.0 µM -96% | [5]; at 1.2 µM -43% | [5]; at 3.7 µM -48% | [5]; at 11.0 µM -24% | [5]; at 33.0 µM -51% | [5]; at 100.0 µM -84% | [6]; [16] -10% | [6]; [17] 43% | [6]; at 50.0 µM 27.9% | [7]; at 1.2 µM 11% | [7]; at 3.7 µM -17% | [7]; at 11.0 µM -28% | [7]; at 33.0 µM -31% | [7]; at 100.0 µM -39% | [8]; [16] 33% | [8]; [17] 43% | [8]; at 50.0 µM 0.05% | [9]; at 1.2 µM -28% | [9]; at 3.7 µM -42% | [9]; [16] -5% | [9]; at 11.0 µM -37% | [9]; at 33.0 µM -40% | [9]; [17] 29% | [9]; at 50.0 µM 61.1% | [9]; at 100.0 µM -60% | [10]; at 1.2 µM -34% | [10]; at 3.7 µM -43% | [10]; at 11.0 µM -49% | [10]; at 33.0 µM -61% | [10]; at 100.0 µM -75% | [11]; at 1.2 µM -44% | [11]; at 3.7 µM -41% | [11]; at 11.0 µM -51% | [11]; at 33.0 µM -64% | [11]; at 100.0 µM -72% | [12]; at 1.2 µM -39% | [12]; at 3.7 µM -47% | [12]; at 11.0 µM -64% | [12]; at 33.0 µM -54% | [12]; at 100.0 µM -59% | [13]; [16] 50% | [13]; at 50.0 µM 15.2% | [14]; at 1.2 µM -26% | [14]; at 3.7 µM -29% | [14]; at 11.0 µM -24% | [14]; at 33.0 µM -49% | [14]; at 100.0 µM -36%
active: [3]; [17] 97% | [4]; [17] 96% | [13]; [17] 98%

From PubChem BioAssay (NCI)
